An excerpt weighted towards active compounds, which were near 7.9% of everything screened.
FMDV inh: High Throughput Screening for Foot and Mouth Disease Virus Antivirals; Potency, µM (titrated, usually from 57.9 µM), actives largely listed as inhibitors; FMDV antiviral cell-based qHTS; AID 1159524, 2015; 1.2% of 410,000 active; calls by dose curve; tested in HEK293T cells; note: read-out not given here; nearly all actives have a fitted effect of over 45% in size
LASV entry inh: qHTS for Inhibitors of binding or entry into cells for Lassa Virus. Potency, µM (titrated, usually from 37.9 µM), actives largely listed as inhibitors. 1.2% of 300,000 active. AID 540256, 2011. Lassa virus pseudotype entry inhibition, cell reporter; calls by dose curve; tested in HEK293 cells; note: nearly all actives have a fitted effect of over 50% in size
HCMV antiviral: qHTS Assay for inhibitors of the human cytomegalovirus (HCMV). HFF cells, HCMV-luciferase reporter, 72 h; hits give low values. activity change, negative = inhibition, % at 57.5 µM. 4.5% of 410,000 active. AID 1259415, 2018; in the data active = activity change below about -60%; inconclusive = no clear call, values can overlap the other calls; inactive = above about -39%
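After 16 h attachment at 37C, HFF cells received test compound and HCMV-luciferase (1 PFU/cell); reporter luminescence read 72 h later, data normalized against buffer-only and known inhibitor Salinomycin.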
Marburg entry inh: qHTS for inhibitors of binding or entry into cells for Marburg Virus; Marburg virus pseudotyped entry inhibition, cell reporter; Potency, µM (titrated, usually from 37.8 µM), most hits filed as inhibitors; 1.8% of 300,000 active; calls by dose curve; tested in HEK293 cells
HCV inh: qHTS Assay for Inhibitors of Hepatitis C Virus (HCV). Potency, µM (doses to about 41.8 µM), usual class: inhibitors. 3.4% of 340,000 active. Huh7.5.1 HCVcc-Cre infection, luciferase reporter, 44 h. AID 651820, 2012
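1,000 cells/well; 4 h culture; + compound; + HCVcc-Cre (~0.5 moi); 44 h; luciferase substrate, RT 15 min; read 15 sec.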
HCV confirm: qHTS Assay for Inhibitors of Hepatitis C Virus (HCV): Confirmation Assay for Cherry-picked Compounds; HCVcc-Cre infectious virus cell assay, luciferase, inhibition; 78% of 640 active; AID 720575, 2013; shares compounds with HCV inh; Potency, µM (top dose mostly 41.8 µM), most hits filed as inhibitors; note: nearly all actives have a fitted effect of over 80% in size
HCV cytotox: qHTS Assay for Inhibitors of Hepatitis C Virus (HCV): Cytotoxicity Counterscreen for Cherry-picked Compounds; AID 720576, 2013; shares compounds with HCV inh; 22% of 640 active; Potency, µM (doses to about 41.8 µM), most hits filed as inhibitors; HCV host cell line cytotoxicity counterscreen;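 note: 44 h compound exposure; nearly all actives have a fitted effect of over 55% in size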
Of the large screens only hits and unclear results are named; the others gave an inactive call (follow-up assays come after a bar, where shown). Unless noted, calls come from the whole dose curve; as a rule, active = well fitted curve in the direction sought with a large enough effect; inconclusive = small, poorly fitted or top-dose-only effect, or another doubt; inactive = no such curve, though single readings can be large; an effect the other way counts as inactive or inconclusive.

Cc1cc(C)c(CN2CCN(C(=O)Cn3cnc4c(OCc5ccccc5)ncnc43)CC2)c(C)c1	FMDV inh inconclusive, HCMV antiviral -64, HCV inh 0.56µM (no result: LASV entry inh, Marburg entry inh) | HCV confirm 2.5µM | HCV cytotox 5.6µM
COc1ccc(Nc2nc(NC(C)(C)C)nc(N3CCOCC3)n2)c(OC)c1	HCMV antiviral -61, Marburg entry inh 13µM, HCV inh 7.1µM | HCV confirm 7µM | HCV cytotox inactive
COc1ccccc1CN1CCCC2(CCN(C(=O)c3cccn3C)CC2)C1	none (no result: LASV entry inh, HCMV antiviral, Marburg entry inh, HCV inh)
CC[n+]1c(/C=C2\Sc3ccccc3N2C)ccc2cccc(C)c21	FMDV inh 4.5µM, LASV entry inh inconclusive, HCMV antiviral -101, Marburg entry inh inconclusive, HCV inh 2.8µM | HCV confirm 2.5µM | HCV cytotox 2.5µM
COC(=O)CN1C(=O)C(O)(CC(=O)c2ccc(F)cc2)c2ccccc21 (stereo not given)	none (no result: HCV inh)
COc1ccc(-c2nc(N)ncc2-c2ccccc2)c(O)c1	FMDV inh inconclusive, HCMV antiviral inconclusive (no result: LASV entry inh, Marburg entry inh)
CCOc1ccccc1NC(=O)/C=C/c1ccccc1[N+](=O)[O-]	Marburg entry inh inconclusive, HCV inh inconclusive | HCV confirm inconclusive | HCV cytotox inactive
O=C(c1cc(COc2ccc3ncccc3c2)on1)N1CCC[C@H]1CO	LASV entry inh inconclusive, HCMV antiviral inconclusive, HCV inh inconclusive | HCV confirm 7.9µM | HCV cytotox 14µM
CCc1ccc(Nc2ncc3c(n2)CC(c2ccc(OC)cc2)CC3=O)cc1 (stereo not given)	LASV entry inh 0.52µM, HCMV antiviral -64, Marburg entry inh 18µM, HCV inh 4µM | HCV confirm inconclusive | HCV cytotox inactive
Cn1nc(C(F)(F)F)c2cc(NC(=O)OCc3ccc(C(C)(C)C)cc3)sc21	FMDV inh 22µM, LASV entry inh inconclusive, Marburg entry inh inconclusive, HCV inh inconclusive | HCV confirm 25µM | HCV cytotox inconclusive
CSCC[C@H](NC(=O)Nc1ccc(S(N)(=O)=O)cc1)C(=O)O	none (no result: LASV entry inh, Marburg entry inh)
COc1ccc(S(=O)(=O)n2ccc(-c3ccc(OCCN(C)c4ccccn4)cc3)n2)cc1	LASV entry inh inconclusive, HCMV antiviral inconclusive, HCV inh 6.3µM | HCV confirm 7µM | HCV cytotox inconclusive
C=C(c1ccc(O)cc1)c1ccc(O)cc1	FMDV inh inconclusive, LASV entry inh 1µM, HCV inh 8.9µM | HCV confirm 14µM | HCV cytotox inactive
COc1ccc(-c2ccccc2)cc1NC(=O)c1cccs1	HCV inh 7.9µM | HCV confirm 20µM | HCV cytotox inactive
CCOc1ccccc1NC(=O)Nc1ccc2c(c1)OCO2	HCV inh inconclusive
COc1cccc(CNC(=O)c2cccc(S(=O)(=O)N3CCN(c4ccc(F)cc4)CC3)c2)c1	FMDV inh inconclusive, LASV entry inh inconclusive, HCV inh inconclusive
Cc1ccc(CNC(=O)CN2C(=O)CSc3ccc(S(=O)(=O)N(C)C)cc32)cc1	none (no result: Marburg entry inh, HCV inh)
Oc1ccccc1N=Nc1nc(-c2ccccc2)c(-c2ccccc2)[nH]1	FMDV inh 28µM, LASV entry inh 1.4µM, HCMV antiviral -107, Marburg entry inh 1µM, HCV inh 3.5µM | HCV confirm 7.9µM | HCV cytotox inactive
O=C(NCc1ccccn1)c1cc(-c2ccccc2)nc2ccccc12	none
CN(CC(=O)Nc1ccc(F)cc1)C(=O)c1cccc(S(=O)(=O)N2CCN(c3ccccc3)CC2)c1	FMDV inh inconclusive, Marburg entry inh inconclusive
COc1ccc(N(CC(=O)NCc2ccccc2Cl)S(=O)(=O)c2c(C)noc2C)cc1	FMDV inh inconclusive, HCV inh inconclusive (no result: LASV entry inh, Marburg entry inh)
COc1cccc(-c2nc(NCc3cccs3)c3ccccc3n2)c1	none (no result: LASV entry inh, HCMV antiviral, Marburg entry inh, HCV inh)
CC(C)C[C@@]12C(=O)N(c3cccc(F)c3)C(=O)N1[C@H](c1ccc(Cl)cc1)[C@@H]1C(=O)N(C3CCCCC3)C(=O)[C@@H]12	none (no result: LASV entry inh, Marburg entry inh)
COC(=O)c1c(C)sc(-c2c(-c3ccc4c(c3)OCCO4)[nH]c3c2c(=O)[nH]c(=O)n3C)c1O	none (no result: HCV inh)
N/C(=N\OC(=O)CC1CCCCC1)c1ccc(Cl)cc1	none

Source: PubChem BioAssay
